Assay results reported in PubChem BioAssay AID1347415 (National Center for Advancing Translational Sciences (NCATS), 2020).
Inconclusive results are not listed. Values without a mark were called inactive. Activity calls are given as the source filed them. The call rests on the fitted dose curve; in most records, active means well fitted inhibition curve with a large enough effect; inconclusive means small, poorly fitted or top-dose-only effect; inactive means no such curve, though single readings can be large or run the other way.

Experiment: qHTS to identify inhibitors of the type 1 interferon - major histocompatibility complex class I in skeletal muscle: tertiary screen by RT-qPCR
Settings: C25cl48 human myoblasts, IFN-beta, HLA-B RT-qPCR, 24 h; series mostly up to 49.8 µM; activity change, negative = inhibition: at the top concentration
Description: Assay Submitter (PI): Travis B. Kinder Ph.D. & James Inglese Ph.D. Assay Development and Screening Technology Laboratory (ADST) National Center for Advancing Translational Sciences (NCATS), Rockville, MD National Institute of Health (NIH), Bethesda, Maryland Idiopathic inflammatory myopathies, collectively referred to as myositis, are a group of rare autoimmune diseases characterized by skeletal muscle inflammation, weakness, and usually accompanied by systemic pathologies of the skin, lungs, or vasculature. Current immunosuppressive therapies and glucocorticoids are often not curative and are accompanied by harsh side effects, especially in children with juvenile myositis. We initiated a drug repurposing and development program to identify more targeted, less toxic therapeutics to treat myositis. Although its cause is not known, muscle from a subset of patients have an abundance of the inflammatory type 1 interferon (IFN) and a down-stream product major histocompatibility complex class I (MHC class I), which are both thought to contribute to damage and weakness. We conducted quantitative high throughput screening (qHTS) on 6,576 compounds (4,679 unique) through a series of cell-based assays to identify those that inhibit the IFN-stimulated expression of MHC class I in muscle precursor cells (myoblasts). The compound identification and evaluation strategy utilized a primary screen with reporter-tagged MHC class I in genome-engineered myoblasts, ATP content counter screen for viability, HLA-ABC immunofluorescence secondary screen, and HLA-B RT-qPCR tertiary screen. To determine if active compounds identified by qHTS in HLA-B HiBit reporter cells, and confirmed by HLA-ABC immunofluorescence, can inhibit the transcription of HLA-B mRNA, compounds were assayed by RT-qPCR. Briefly, 62 compounds identified from primary, counter, and secondary screening as inhibitory with minimal cytotoxicity were dispensed into 384-well plates using acoustic dispensing in a 6-point, 1:7 titration with a high final concentration of 10 uM. Normal immortalized human myoblasts C25cl48 were added to the plate with 4.0 ng/ml human IFN-beta for 24 hours, and cells were harvested and assayed by the Cells-to-Ct kit with TaqMan assays (Thermo Fisher).
PROTOCOL TABLE (as described by Inglese et al., 2007) SEQUENCE No. (e.g., 1, 2, 3, etc.); […] (e.g., Cells, Incubation, Reagent, etc.); VALUE; DESCRIPTION 0; Compounds; 150 nl; Follow-up compounds dispensed at 150 nl/well with Labcyte Echo 655 acoustic dispenser into one Corning white/clear bottom, high base TC 384-well plates (3765) 1a; Cells; 30 uL; Using a p200 manual pipette, seed 780 cells/well into 1 plate in 30 ul/well of iHSKM growth medium without dexamethasone into columns wells A1-A6. […]

Row | Structure (SMILES) | activity change, negative = inhibition [%] | Potency
1 | C[C@@H]1O[C@@H](O[C@@H]2C=C3CC[C@@H]4[C@H](CC[C@]5(C)[C@@H](c6ccc(=O)oc6)CC[C@]45O)[C@@]3(C)CC2)[C@H](O)[C@H](O)[C@H]1O | -8.47 | –
2 | Cc1[nH]nc2ccc(-c3cncc(OC[C@@H](N)Cc4c[nH]c5ccccc45)c3)cc12 | – | 207 nM (active)
3 | CC(C)[C@]12O[C@H]1[C@@H]1O[C@@]13[C@@]1(C)CCC4=C(COC4=O)[C@@H]1C[C@@H]1O[C@@]13C2=O | -132 | –
4 | C[C@@H]1O[C@@H](O[C@H]2C[C@@H](O)[C@]3(CO)[C@H]4[C@H](O)C[C@]5(C)[C@@H](C6=CC(=O)OC6)CC[C@]5(O)[C@@H]4CC[C@]3(O)C2)[C@H](O)[C@H](O)[C@H]1O | -14.7 | –
5 | COc1cccc2c1C(=O)c1c(O)c3c(c(O)c1C2=O)C[C@@](O)(C(=O)CO)CC3OC1CC(N2CCOC(OC)C2)C(O)C(C)O1 (stereo not given in full) | – | 92.4 nM (active)
